In PubChem BioAssay (NCI):
Compounds without any hit were thinned out: in the full panel of roughly 83,000, 20% have a hit.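 Interpretation: 100, growth as untreated; towards 0, rising growth inhibition; 0, no net growth; 0 to -100, cell death. Compounds scoring below 10 were considered active.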 Active and inactive are the calls of the source.

Legend:
Test in all cases: NCI-60 one-dose screen, 48 h (100 = growth as untreated, 0 = no growth, -100 = all killed)
Conditions in all cases: 10 µM unless noted
T-47D breast = test system: T-47D breast
BT-549 breast = test system: BT-549 breast
SW-620 colon = test system: SW-620 colon
MCF7 breast = test system: MCF7 breast
HCT-116 colon = test system: HCT-116 colon
HCC-2998 colon = test system: HCC-2998 colon
KM12 colon = test system: KM12 colon

Measured: growth

CCCCn1c(-c2ccc(C(=O)O/N=C(\N)c3ccc(OC)cc3)cc2)nc(-c2ccccc2)c1-c1ccccc1
inactive: BT-549 breast 11.7%
active: T-47D breast -31.8% | SW-620 colon 5.52% | MCF7 breast -24.7% | HCT-116 colon -33.6% | HCC-2998 colon 1.5% | KM12 colon 9.02%

COc1ccc(-c2cc(-c3ccc(Cl)cc3)c(C#N)c(=O)n2CCCCCC(=O)Nc2ccccc2N)cc1
inactive: T-47D breast 18.6% | BT-549 breast 58.4% | SW-620 colon 42.4% | MCF7 breast 31% | HCT-116 colon 22.5% | HCC-2998 colon 82.8% | KM12 colon 40.4%

O=C(CCN1C(=O)/C(=C/c2ccc(O)cc2)SC1=S)Nc1ccccc1
inactive: T-47D breast 104% | BT-549 breast 93.1% | SW-620 colon 102% | MCF7 breast 96.6% | HCT-116 colon 98.2% | HCC-2998 colon 111% | KM12 colon 99.1%

COc1ccc(C2C(C#N)=C(N)Oc3c2sc2c(C)cccc32)cc1 (configuration not stated)
inactive: T-47D breast 46.9% | BT-549 breast 25.1% | SW-620 colon 26% | MCF7 breast 10.8% | HCT-116 colon 13.2% | HCC-2998 colon 11% | KM12 colon 11.7%

CC(C)OC(=O)Nc1ccc(-c2nc(-c3cccc(OCCN4CCOCC4)c3)c(-c3ccnc(Br)c3)[nH]2)cc1
active: MCF7 breast -9.12%
inactive: T-47D breast 31.2% | BT-549 breast 42.1% | SW-620 colon 19.9% | HCT-116 colon 22.3% | HCC-2998 colon 29.4% | KM12 colon 10.4%

Cc1ccc(-c2cnc3sc(C(=O)NCCc4ccccc4)c(C)n23)cc1
inactive: T-47D breast 70% | BT-549 breast 79.5% | SW-620 colon 91.9% | MCF7 breast 83.2% | HCT-116 colon 95.6% | HCC-2998 colon 96.9% | KM12 colon 96%

Cc1cccc2c3c(sc12)C(c1ccc(Cl)cc1)C(C#N)=C(/N=C/c1ccc(Cl)cc1)O3 (configuration not stated)
inactive: T-47D breast 51% | BT-549 breast 22.7% | SW-620 colon 26.1% | HCT-116 colon 13.4% | HCC-2998 colon 16.2%
active: MCF7 breast 9.92% | KM12 colon 9.86%

COc1cccc(-c2nc(-c3ccc(NC(=O)OC(C)C)cc3)[nH]c2-c2ccnc(Br)c2)c1
active: T-47D breast 6.55%
inactive: BT-549 breast 48% | SW-620 colon 34.2% | MCF7 breast 10.5% | HCT-116 colon 13.2% | HCC-2998 colon 39.5% | KM12 colon 17%

COc1cccc(-c2nc(-c3ccc(NC(=O)C(C)C)cc3)[nH]c2-c2ccnc(Br)c2)c1
active: T-47D breast 0.829%
inactive: BT-549 breast 56.9% | SW-620 colon 42.2% | MCF7 breast 12.3% | HCT-116 colon 34% | HCC-2998 colon 45.7% | KM12 colon 36.4%

CCCCCCn1c(-c2ccc(C(=O)O/N=C(\N)c3ccc4c(c3)OCO4)cc2)nc(-c2ccccc2)c1-c1ccccc1
active: T-47D breast -11.9% | MCF7 breast 7.05% | HCT-116 colon 2.68%
inactive: BT-549 breast 43.5% | SW-620 colon 37.8% | HCC-2998 colon 44% | KM12 colon 31.8%

CCOC(=O)c1sc2ncc(-c3ccc(C)cc3)n2c1C
inactive: T-47D breast 89% | BT-549 breast 107% | SW-620 colon 93.4% | MCF7 breast 86.7% | HCT-116 colon 93% | HCC-2998 colon 93.3% | KM12 colon 86.6%

CCc1cccc2c3c(sc12)C(c1ccc(Cl)cc1)C(C#N)=C(N)O3 (configuration not stated)
inactive: T-47D breast 27.8% | BT-549 breast 50.8% | SW-620 colon 33.4% | MCF7 breast 10.3% | HCT-116 colon 17.9% | HCC-2998 colon 17.5% | KM12 colon 18.5%

CCOC(=O)Nc1ccc(-c2nc(-c3cccc(OCCN4CCOCC4)c3)c(-c3ccnc(Br)c3)[nH]2)cc1
inactive: T-47D breast 35.6% | BT-549 breast 56.4% | SW-620 colon 42.6% | MCF7 breast 11.6% | HCT-116 colon 30.9% | HCC-2998 colon 38.5% | KM12 colon 20.2%

CCCCCCn1c(-c2ccc(C(=O)O/N=C(\N)c3ccc(OC)cc3)cc2)nc(-c2ccccc2)c1-c1ccccc1
active: T-47D breast -30.4% | BT-549 breast -2.06% | SW-620 colon -1.32% | MCF7 breast -39.3% | HCT-116 colon -56.1% | HCC-2998 colon 3.48%
inactive: KM12 colon 15.7%

CCc1cccc2c1S/C(=C/c1ccc(Cl)cc1)C2=O
inactive: T-47D breast 68.2% | BT-549 breast 112% | SW-620 colon 94.5% | MCF7 breast 52.1% | HCC-2998 colon 110% | KM12 colon 98.2%

Cc1cccc(NC2=C(Cl)C(=O)c3nc(C)ccc3C2=O)c1
active: T-47D breast -50.2% | BT-549 breast 3.34% | SW-620 colon -13.7% | MCF7 breast -57.8% | HCT-116 colon -47.6% | HCC-2998 colon 3.47%
inactive: KM12 colon 33.5%

Cc1ccc(NC2=C(Cl)C(=O)c3nc(C)ccc3C2=O)cc1
inactive: BT-549 breast 44.9% | KM12 colon 36.6%
active: T-47D breast -47.5% | SW-620 colon -30.7% | MCF7 breast -66.1% | HCT-116 colon -39.5% | HCC-2998 colon 4.99%

CCOC(=O)C1=C(N)Oc2c(sc3c(C)cccc23)C1c1ccc(Cl)cc1 (configuration not stated)
active: MCF7 breast 8.74%
inactive: T-47D breast 17.6% | BT-549 breast 65.7% | SW-620 colon 23.7% | HCT-116 colon 23.9% | HCC-2998 colon 49.3% | KM12 colon 15.3%

CCOC(=O)C1=C(N)Oc2c(sc3c(C)cccc23)C1c1ccc(OC)cc1 (configuration not stated)
inactive: T-47D breast 26% | BT-549 breast 49.6% | SW-620 colon 20.3% | HCT-116 colon 18.4% | HCC-2998 colon 74.4% | KM12 colon 27.4%
active: MCF7 breast 7.65%
